# Bioassay records from PubChem BioAssay.
# The list is not random: actives were taken first. Their share in the collection is about 7.8%.
# VACV mCherry inh – inhibitors of vaccinia virus infection (mCherry reporter signal) | hit rate 0.63% among 310,000 | Potency, µM (series often up to 36.5 µM), for inactives: at the highest dose activity change, negative = inhibition, hits mostly inhibitors | AID 720579 | Vaccinia virus mCherry reporter infection, fluorescence; calls by dose curve; tested in A549 cells; further: potency means the concentration at half of the fitted maximal effect; nearly all actives have a fitted effect of over 35% in size
# LASV entry inh – Lassa virus entry inhibition; Lassa virus pseudotype entry inhibition, cell reporter; hit rate 1.2% among 300,000; Potency, µM (top dose mostly 37.9 µM), for the others: at the highest dose activity change, negative = inhibition, hits mostly inhibitors; calls by dose curve; tested in HEK293 cells; further: potency means the concentration at half of the fitted maximal effect; nearly all actives have a fitted effect of over 50% in size
# Marburg entry inh – Marburg virus entry inhibition; Marburg virus pseudotyped entry inhibition, cell reporter; Potency, µM (doses to about 37.8 µM), for the others: at the highest dose activity change, negative = inhibition, hits mostly inhibitors; hit rate 1.8% among 300,000; AID 540276; calls by dose curve; tested in HEK293 cells; further: potency means the concentration at half of the fitted maximal effect
# Vaccinia Venus – vaccinia inhibition (Venus reporter); Potency, µM (series often up to 36.5 µM), for inactives: at the top dose activity change, negative = inhibition, actives largely listed as inhibitors; Vaccinia virus Venus reporter expression, fluorescence; hit rate 0.46% among 330,000; calls by dose curve; tested in A549 cells; further: potency means the concentration at half of the fitted maximal effect; nearly all actives have a fitted effect of over 30% in size
# HCV inh – HCV inhibition; hit rate 3.4% among 340,000; Potency, µM (doses to about 41.8 µM), inactives show at the top dose activity change, negative = inhibition, most hits filed as inhibitors; Huh7.5.1 HCVcc-Cre infection, luciferase reporter, 44 h; active means well fitted inhibition curve with a large enough effect; inconclusive means small, poorly fitted or top-dose-only effect, or another doubt; inactive means no such curve, though single readings can be large or run the other way; further: potency means the concentration at half of the fitted maximal effect
#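 Whole-lifecycle infectious HCVcc-Cre system; cells 1,000/well, compound then virus (~0.5 moi) added 4 h after plating, 44 h culture. Luciferase read 15 sec following 15 min substrate incubation, room temp.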
# HCMV inh – human cytomegalovirus inhibition | HFF cells, HCMV-luciferase reporter, 72 h; active compounds read low | activity change, negative = inhibition, % at 57.5 µM | hit rate 4.5% among 410,000 | AID 1259415; in the data active means activity change below about -60%; inconclusive means no clear call, values can overlap the other calls; inactive means above about -39%
#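 After 16 h attachment at 37C, HFF cells received test compound and HCMV-luciferase (1 PFU/cell); reporter luminescence read 72 h later, data normalized against buffer-only and known inhibitor Salinomycin.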
# An asterisk follows results filed as active; i = inactive; ? = inconclusive; . = no result given; + = active, no number; ! = repeats disagree; [ ] = remark or other dose. On the % scale 0 is the no-effect control and ±100 the full control effect.
SMILES,VACV mCherry inh,LASV entry inh,Marburg entry inh,Vaccinia Venus,HCV inh,HCMV inh
CCCn1cnc2c(Sc3c([N+](=O)[O-])ncn3C)nc(N)nc21,?,?,2.6%,?,-4.7%,-32.4
O=C(CCCn1c(=O)[nH]c2ccccc2c1=O)NCCSCc1ccccc1,-17.0%,-11.6%,-0.8%[46.1 µM],-11.0%,-22.1%,-34.9
Fc1ccc(CNC2CCN(Cc3ccccc3)CC2)cc1,.,.,.,.,?,45.8
C=C1CCC[C@]2(C)C[C@H]3OC(=O)C(CN(C)CC(OC)OC)[C@H]3CC12 (some centres undefined),0.891µM*,9.2%,-17.0%[46.1 µM],?,-22.7%,-16.8
Nc1nc(=S)[nH]c(N)c1N,39.5%,.,.,9.4%,.,.
OCCNc1nc(-c2ccccc2)nc2ccccc12,i,-24.5%,-0.8%[46.1 µM],-12.0%,7.94µM*,73.9
COc1ccc(C(c2nnnn2Cc2cccs2)N2CCN(c3ccc(F)cc3)CC2)cc1OC (centres undefined),-24.0%,8.2µM*,?,-17.4%,-20.5%,20.1
CCOc1ccc(C2C(=O)N(C3CCCCCC3)CC(=O)N2Cc2ccc(C)cc2)cc1OC (centres undefined),-7.7%,?,.,-8.8%,.,?
Cc1ccc(C)n1-c1nnc(N2CCCC(C(=O)NCc3cccc(F)c3)C2)s1 (centres undefined),-18.6%,-10.9%[46.1 µM],-29.9%[46.1 µM],-14.4%,.,-33.7
CN(C)c1nc2cc3c(cc2cc1CN(CC1CCCO1)C(=O)/C=C/c1cccs1)OCO3 (centres undefined),-8.3%,.,.,-6.4%,.,.
O=C(Cc1cccs1)N[C@@H]1c2ccccc2CC[C@H]1OCc1ccccc1,i,.,.,-9.1%,0.2%,-99.3*
COc1cccc2c1C(CO)N1C(C#N)C3CC(C(=O)O)C(C1C2)N3C (centres undefined),?,.,.,?,1.12µM*,-76.9*
Cc1ccc(Cl)cc1NC(=S)NCCCSC1CCCCC1,-27.9%,?,?,-29.0%,10µM*,-34.1
Cc1nc2cc(C(=O)OCC(=O)N(CC(C)C)C3CCS(=O)(=O)C3)ccc2n1-c1ccccc1 (centres undefined),.,-3.1%,?,.,?,-95.7*
CC(=O)c1cn(C(=O)c2ccc(Cl)cc2)c2ccccc12,-8.1%,10.6%[46.1 µM],9.0%[46.1 µM],-14.3%,-8.4%,-66.8*
CC(NNC(=S)N1CCCCCC1)c1ccc2ccccc2n1 (centres undefined),5.62µM*,.,.,-24.9%,.,-93.5*
CN(c1ccccc1)S(=O)(=O)c1cccc(NC(=O)c2nn(C)c(=O)c3ccccc23)c1,.,.,.,.,4.47µM*,-25.5
Oc1ccc(/C=C/c2ccnc3ccccc23)cc1,?,?,?,-28.9%,8.91µM*,-60.9*
Cc1ccc2cc3c(N)nn(C(=O)c4cccc(F)c4)c3nc2c1,-23.6%,7.9%[46.1 µM],3.7%[46.1 µM],-11.9%,.,-10.7
CC(C)(CO)Nc1nc(N2CCCC2)nc(N2CCCC2)n1,.,-0.5%,?,.,?,5.3
Cc1[nH]c2ccccc2c1C(=O)CSC(=S)N1CCN(C)CC1,.,.,.,.,-23.9%,-62.1*
CCN(CC)Cc1c(O)ccc2c(-c3ccccc3)cc(=O)oc12,.,-14.8%,21.2%,.,4.6%,13.0
O=C(NCCNCC(O)COc1ccc(O)cc1)N1CCOCC1 (centres undefined),i,.,?,-19.0%,0.316µM*,25.5
COC(=O)c1cc2c(n1S(=O)(=O)c1ccc(C)cc1)C(=O)C(=O)c1[nH]cc(C(=O)OCc3ccccc3)c1-2,2.24µM*,2.82µM*,?,2.51µM*,?,.
COc1ccccc1NC(=O)c1cc(-c2ccc(C)o2)nc2ccccc12,-21.3%,2.4%,?,-21.5%,-1.6%,-71.5*
SMILES,VACV mCherry inh,LASV entry inh,Marburg entry inh,Vaccinia Venus,HCV inh,HCMV inh
COc1ccc(-c2noc(CCC(=O)NCCN3CCN(c4ccccc4F)CC3)n2)cc1,.,?,?,-25.3%,6.31µM*,-35.4
C/C(=N\Nc1cccc2cccnc12)c1ccccn1,i,?,?,-9.8%,6.31µM*,195.5
Cc1ccc(CNC(C)c2ccccc2)s1 (centres undefined),1.4%,?,?,-0.9%,.,8.9
Cc1cc(C(C)(C)C)cc(C)c1C[n+]1ccc2ccccc2c1,.,.,.,.,?,-96.4*
COc1cccc(-n2c(SCC(=O)Nc3ccc4c(c3)CCC4)nc3ccccc3c2=O)c1,i,?,?,-13.4%,?,-70.3*
C[C@H]1CC[C@H]2C(=O)O[C@H](COc3ccc(C(C)(C)C)cc3)CN2[C@H]1c1ccc(Br)cc1,.,?,-11.8%[14.2 µM],.,.,.
Cc1ccc2nc(-c3ccc(NC(=O)COC(=O)c4cncc(Br)c4)cc3)sc2c1,-12.7%,?,?,-1.2%,6.0%,54.6
Cc1ccc(/C(O)=C2\C(=O)C(=O)N(Cc3ccco3)[C@@H]2c2cccs2)cc1,.,.,1.7%,.,.,.
S=C(NCc1ccccc1)Nc1cccc2ccccc12,?,?,7.1%[46.1 µM],-11.0%,10µM*,?
Nc1nc(Nc2ccccc2)nc2ccccc12,i,?,?,-23.8%,6.7%,229.3
COc1ccc(C2C(=O)N(C3CCC(C)CC3)CC(=O)N2Cc2ccc(C)cc2)cc1OC (centres undefined),-8.9%,-26.2%[46.1 µM],.,-9.9%,.,-64.7*
Cc1ccc(-c2nnc(NC(=O)c3ccc([N+](=O)[O-])o3)o2)c(C)c1,?,-3.6%,13.9%,?,?,?
Cc1ccc2nc3c(c(Nc4ccc(O)cc4)c2c1)CCC3,?,.,.,-27.8%,?,?
COc1ccc(/C=N/NC(=S)Nc2ccccc2)cc1COc1cccc(C)c1C,i[7.34 µM],.,.,-4.4%[7.34 µM],-3.2%,-17.4
Cc1ccc(C)c(Nc2nc3nonc3nc2Nc2cccc(C)c2C)c1,-14.2%,?,?,?,.,-101.0*
COc1ccc(-n2cc(-c3ccc4c(c3)OCO4)n(CC(=O)Nc3cc(Cl)ccc3C)c2=O)cc1,?,-2.5%[46.1 µM],?,?,.,46.3
Cc1c(C)n(C)c2ccc(C(=O)NCCCN3CCCCC3C)cc12 (centres undefined),-5.2%,1.6%[46.1 µM],.,-6.1%,-8.0%,+!
CCC/C=N/NC(=O)CNC(=O)c1ccccc1Cl,-16.2%,5.8%[46.1 µM],4.7%[46.1 µM],-16.0%,27.6%,-67.9*
COC(=O)c1nnc(C(=O)NCc2ccccc2)c2[nH]c3ccccc3c12,.,.,-14.5%[14.2 µM],.,.,.
CC1CC(C)CN(c2ccc(C(=O)NCc3ccc4c(c3)OCO4)cc2[N+](=O)[O-])C1 (centres undefined),-7.7%,9.0%,?,-2.7%,?,-62.4*
CN(C)c1ccc(/C=C(\C#N)c2ccccn2)cc1,-28.2%,1.41µM*,1.16µM*,-8.5%,?,-83.8*
O=[N+]([O-])c1ccc2nc(-c3ccncc3)[nH]c2c1,.,.,.,.,4.2%,71.6
